Test [1] has as its target Cellular tumor antigen p53 (Homo sapiens) (UniProt P04637). Briefly: TOX21_p53_BLA_p2_ratio: Tox21 HCT-116 p53 Agonism Beta-lactamase Assay, Ratio, Phase 2 (AID 2283592). The essentials: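 DMSO-normalized, positive-direction endpoint derived from the 460 nm/530 nm FRET ratio in HCT116 p53 beta-lactamase reporter cells exposed 16 h at 37C and loaded with CCF4-AM for 2 h.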

A short description of test [2]: TOX21_p53_BLA_p3_viability: Viability Assessment in the Tox21 HCT-116 p53 Agonism Beta-lactamase Assay, Phase 3 (AID 2283593).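 Also: cells exposed to compound for 16 h before reading.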 The essentials: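 HCT116 cells, 4000/well, dosed 5 h after plating by pin transfer (217-fold dilution from DMSO stock) and incubated 16 h at 37C, 5% CO2. Viability read as ATP luminescence with CellTiter-Glo after 30 min at room temperature.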

The nature of test [3]: TOX21_p53_BLA_p5_viability: Viability Assessment in the Tox21 HCT-116 p53 Agonism Beta-lactamase Assay, Phase 5 (AID 2283600). The essentials: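 Here cell health was gauged by ATP levels in wells holding 4000 cells, each treated 16 h with DMSO-delivered compounds at 217-fold dilution; reduced luminescence marked toxicity.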
Test [4] concerns the target Cellular tumor antigen p53 (Homo sapiens) (UniProt P04637). Briefly: TOX21_p53_BLA_p4_ratio: Tox21 HCT-116 p53 Agonism Beta-lactamase Assay, Ratio, Phase 4 (AID 2283601). The essentials: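 HCT-116 p53 beta-lactamase reporter cells (4000/well) preincubated 5 h, then compound (217-fold dilution of DMSO stock) for 16 h at 37C. CCF4-AM substrate added 2 h at room temperature; 460/530 nm emission ratio fitted upward versus DMSO.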

Test [5] is described as follows: TOX21_p53_BLA_p4_viability: Viability Assessment in the Tox21 HCT-116 p53 Agonism Beta-lactamase Assay, Phase 4 (AID 2283597).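 Also: hits lower the luminescence signal meaning cytotoxicity.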 The essentials:
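In this multiplexed secondary endpoint, HCT116 cells (4000 per well, compound at 5 h, 16 h treatment) received CellTiter-Glo after the beta-lactamase read. Luminescence after 30 min RT reflects ATP, and falling signal marks cytotoxicity.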

For test [6], the target named is Cellular tumor antigen p53 (Homo sapiens) (UniProt P04637). The test can be described thus: TOX21_p53_BLA_p5_ratio: Tox21 HCT-116 p53 Agonism Beta-lactamase Assay, Ratio, Phase 5 (AID 2283599). The gist of the method: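 HCT-116 p53-bla cells (4000/well) plated 5 h, dosed with compound (217-fold DMSO dilution) for 16 h at 37 C; CCF4-AM substrate 2 h at room temperature. Activity is the 460/530 nm emission ratio (405 nm excitation), fitted in gain-of-signal direction versus DMSO.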

The nature of test [7]: TOX21_p53_BLA_p2_viability: Viability Assessment in the Tox21 HCT-116 p53 Agonism Beta-lactamase Assay, Phase 2 (AID 2283591).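 Also: compound exposure lasted 16 h at 37 °C; actives lower the ATP signal meaning cytotoxicity.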 The essentials:
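HCT116 p53-bla cells, 4000/well, dosed after 5 h plating (217-fold dilution of DMSO stocks) and incubated 16 h at 37C. Viability taken as cellular ATP by CellTiter-Glo luminescence after 30 min RT; signal loss marks cytotoxicity.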

Test [8] has as its target Cellular tumor antigen p53 (Homo sapiens) (UniProt P04637). The test can be described thus: TOX21_p53_BLA_p3_ratio: Tox21 HCT-116 p53 Agonism Beta-lactamase Assay, Ratio, Phase 3 (AID 2283596). The gist of the method: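 Cells were seeded at 4000/well, rested 5 h at 37C, then dosed with DMSO compound solutions (217-fold dilution) for 16 h. CCF4-AM substrate was loaded for 2 h at room temperature, and the 460/530 nm emission ratio was fitted for gain of signal versus DMSO.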

The structures appear in SMILES notation. Where “and” joins values, the source holds several entries; their conditions need not be identical. Equal values may be shown once. Inconclusive results are not listed. Calls of active or inactive are those of the source. The calls were made as follows: active = hit-call score of the fitted dose curve at least 0.9, where 1 is the maximum; inconclusive = response in the unintended direction; inactive = score below 0.9.

Cellular tumor antigen p53 (Homo sapiens), sequence (P04637 whole entry, looked up): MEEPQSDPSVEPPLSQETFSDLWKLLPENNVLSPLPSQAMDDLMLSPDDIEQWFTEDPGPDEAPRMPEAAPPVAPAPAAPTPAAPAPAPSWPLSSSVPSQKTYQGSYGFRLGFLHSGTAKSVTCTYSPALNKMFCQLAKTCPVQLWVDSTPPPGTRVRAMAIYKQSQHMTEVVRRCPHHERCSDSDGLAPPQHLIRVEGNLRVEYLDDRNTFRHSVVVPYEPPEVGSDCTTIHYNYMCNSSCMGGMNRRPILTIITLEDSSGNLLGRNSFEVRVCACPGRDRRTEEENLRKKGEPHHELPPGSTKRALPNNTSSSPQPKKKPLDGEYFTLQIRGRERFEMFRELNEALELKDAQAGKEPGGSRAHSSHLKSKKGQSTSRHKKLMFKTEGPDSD

On to `Cl/C=C/Cl`, for which the outcome in test [1], in test [2], in test [3] and in test [4] was inactive.
Regarding `NC(=O)CF`, the result in test [1] and in test [5] was inactive.
With `COc1cc(OC)nc(NC(=O)NS(=O)(=O)c2ncccc2C(=O)N(C)C)n1`, the outcome in test [1], in test [5], in test [6], in test [3] and in test [4] was inactive.
Consider `CNC(=O)O/N=C/C(C)(C)S(C)=O` (centres undefined), for which the outcome in test [7], in test [1], in test [6] and in test [4] was inactive.
Regarding `CCC(=O)c1ccccc1`, the result in test [7], in test [1], in test [5], in test [6] and in test [3] was inactive.
As for `N#CN=C(N)N`, the outcome in test [1], in test [5], in test [6], in test [3] and in test [4] was inactive.
Regarding `Cc1ccccc1C(=O)Nc1cccc(OC(C)C)c1`, the call in test [7], in test [1], in test [2], in test [5], in test [6] and in test [3] was inactive. For the same molecule, the outcome in test [4] was inactive.
Regarding `NNC(=S)NN`, the result in test [1], in test [2], in test [5], in test [6] and in test [4] was inactive.
As to `c1cc[c]([Hg][c]2ccccc2)cc1`, the values for the AC50 in test [1] and in test [5] were 15.2 µM (active) and 79.3 µM (active), respectively. Further, the result in test [8] and in test [6] was inactive.
`COP(=S)(OC)Oc1cc(Cl)c(Cl)cc1Cl`: the result in test [1], in test [2], in test [8], in test [5], in test [6] and in test [3] was inactive. The outcome in test [4] was inactive.
As for `N#Cc1ccccn1`, the result in test [7], in test [1], in test [8], in test [5], in test [6] and in test [3] was inactive. In test [4], the outcome was inactive.
Take `CCOP(OCC)OCC`: the result in test [1], in test [2], in test [8], in test [5], in test [6] and in test [4] was inactive.
Consider `CC(C#N)CCC#N` (centres undefined), for which the call in test [7], in test [2], in test [5], in test [6], in test [3] and in test [4] was inactive.
`COc1ccc(C(O)(c2cncnc2)C2CC2)cc1` (centres undefined): the result in test [8], in test [3] and in test [4] was inactive.
Turning to `COP(=O)(OC)O/C(=C\Cl)c1cc(Cl)c(Cl)cc1Cl`, the outcome in test [1], in test [2], in test [5], in test [6] and in test [4] was inactive.
As for `Nc1ccc(N=Nc2ccc(-c3ccc(N=Nc4c(S(=O)(=O)O)cc5cc(S(=O)(=O)O)c(N=Nc6ccccc6)c(O)c5c4N)cc3)cc2)c(N)c1`, the outcome in test [1], in test [2], in test [8], in test [5], in test [6] and in test [4] was inactive.
Take `O=C(CCl)CCl`: in test [2], the AC50 (in general, the midpoint of the concentration-response curve, whichever way the signal moves) was 19.3 µM (active) and 22.3 µM (active). The outcome in test [8], in test [5], in test [6], in test [3] and in test [4] was inactive.
Take `CCC[CH2][Sn]([Cl])([Cl])[Cl]`: the result in test [1], in test [6], in test [3] and in test [4] was inactive.
`O=C/C=C/c1ccccc1`: the result in test [1], in test [2], in test [8], in test [5], in test [6] and in test [3] was inactive. Moreover, the outcome in test [4] was inactive.
With `P.[In]`, the molecule was called inactive in test [7], in test [2], in test [8], in test [5], in test [6] and in test [3]. For the same molecule, the result in test [4] was inactive.
As for `CCOC(=O)CP(=O)(OCC)OCC`, the result in test [1], in test [2], in test [8] and in test [4] was inactive.
For `CC(C)OC(=S)S`, the result in test [1], in test [8], in test [5], in test [6] and in test [3] was inactive.
Take `COP(=S)(OC)Oc1cc(Cl)c(Br)cc1Cl`: the results for the AC50 in test [1], in test [8] and in test [4] were 70.1 µM (active), 46.8 µM (active) and 79.6 µM (active), respectively. For the same molecule, the outcome in test [2], in test [5] and in test [6] was inactive.
On to `ClCc1cccnc1`, for which the result in test [7], in test [1], in test [8], in test [6] and in test [3] was inactive.
As for `COP(=S)(OC)Oc1ccc(Sc2ccc(OP(=S)(OC)OC)cc2)cc1`, the result in test [1], in test [2], in test [8], in test [5], in test [6] and in test [3] was inactive. Besides, the outcome in test [4] was inactive.
On to `OCC(O)CCl` (centres undefined), for which the outcome in test [1], in test [2], in test [8], in test [5], in test [6] and in test [3] was inactive. Besides, the outcome in test [4] was inactive.
